Laboratory results from the supplement of paper PMC8866396.
± gives the standard deviation of the averaged measurements.

What was measured:
IL-6-GFP PC-9GR = assay: cell viability (CCK-8 OD) relative to DMSO control (fraction of control); higher = more viable cells; details: compound concentration: 10 uM; treatment time: 48 h
Summary of the method: (§1)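 PC-9 and PC-9GR lung cancer cells overexpressing IL-6-GFP from a lentiviral construct were plated at 3000 cells/well in 96-well plates. Each compound from a purchased 510-compound library was added at a final 10 μM for 48 h, with a parallel plate set used for GFP imaging. Viability was measured by CCK-8 absorbance and expressed as each well's optical density divided by the vehicle (DMSO) control well, from two independent replicates.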

IL-6-GFP PC-9 = assay: as above; details: compound concentration: 10 uM; treatment time: 48 h
Summary of the method: as §1

Structure (SMILES): Nc1ccc(F)cc1NC(=O)c1ccc(CNC(=O)/C=C/c2cccnc2)cc1 [Tucidinostat (Chidamide)]
- cell viability (IL-6-GFP PC-9GR): 0.836 ± 0.38
- cell viability (IL-6-GFP PC-9): 0.606 ± 0.23

Structure (SMILES): CC1Oc2cc(cnc2N)-c2c(nn(C)c2C#N)CN(C)C(=O)c2ccc(F)cc21 (stereo unspecified)
- cell viability (IL-6-GFP PC-9GR): 0.802 ± 0.14
- cell viability (IL-6-GFP PC-9): 0.945 ± 0.12

Structure (SMILES): C#Cc1cccc(Nc2ncnc3cc(OCCOC)c(OCCOC)cc23)c1 [Erlotinib]
- cell viability (IL-6-GFP PC-9GR): 0.81 ± 0.028
- cell viability (IL-6-GFP PC-9): 0.616 ± 0.035

Structure (SMILES): CNC(=O)c1ccccc1Sc1ccc2c(/C=C/c3ccccn3)n[nH]c2c1 [Axitinib]
- cell viability (IL-6-GFP PC-9GR): 0.712 ± 0.0072
- cell viability (IL-6-GFP PC-9): 0.532 ± 0.05

Structure (SMILES): Nc1nc(Cl)nc2c1ncn2C1OC(CO)C(O)C1F (stereo unspecified) [Clofarabine]
- cell viability (IL-6-GFP PC-9GR): 0.5 ± 0.013
- cell viability (IL-6-GFP PC-9): 0.337 ± 0.13

Structure (SMILES): CC(=O)OCC(=O)C1(O)C(C)CC2C3CCC4=CC(=O)C=CC4(C)C3(F)C(O)CC21C (stereo unspecified) [Dexamethasone Acetate]
- cell viability (IL-6-GFP PC-9GR): 0.9 ± 0.23
- cell viability (IL-6-GFP PC-9): 0.945 ± 0.21

Structure (SMILES): CCC1(O)C(=O)OCc2c1cc1n(c2=O)Cc2cc3c(CN(C)C)c(O)ccc3nc2-1 (stereo unspecified) [Topotecan]
- cell viability (IL-6-GFP PC-9GR): 0.333 ± 0.19
- cell viability (IL-6-GFP PC-9): 0.3428 ± 0.0013

Structure (SMILES): COc1ccc2cc(C(C)C(=O)O)ccc2c1 (stereo unspecified) [Naproxen]
- cell viability (IL-6-GFP PC-9GR): 1.5 ± 0.37
- cell viability (IL-6-GFP PC-9): 1.08 ± 0.16

Structure (SMILES): COc1ccc2cc1Oc1ccc(cc1)CC1c3cc(c(OC)cc3CCN1C)Oc1c(OC)c(OC)cc3c1C(C2)N(C)CC3 (stereo unspecified) [Tetrandrine]
- cell viability (IL-6-GFP PC-9GR): 1.15 ± 0.36
- cell viability (IL-6-GFP PC-9): 1.3 ± 0.043

Structure (SMILES): CC(C)(C)c1ccc(C(=O)CCCN2CCC(OC(c3ccccc3)c3ccccc3)CC2)cc1 [Ebastine]
- cell viability (IL-6-GFP PC-9GR): 0.62 ± 0.3
- cell viability (IL-6-GFP PC-9): 0.628 ± 0.031

Structure (SMILES): NC(CO)(CO)CO [Trometamol]
- cell viability (IL-6-GFP PC-9GR): 0.932 ± 0.18
- cell viability (IL-6-GFP PC-9): 1.09 ± 0.061

Structure (SMILES): O=c1ccc2cc3ccoc3cc2o1 [Psoralen]
- cell viability (IL-6-GFP PC-9GR): 0.808 ± 0.11
- cell viability (IL-6-GFP PC-9): 1.13 ± 0.057

Structure (SMILES): O=C([O-])Cc1ccccc1Nc1c(Cl)cccc1Cl.[Na+] [Diclofenac Sodium]
- cell viability (IL-6-GFP PC-9GR): 1.3 ± 0.039
- cell viability (IL-6-GFP PC-9): 1.09 ± 0.084

Structure (SMILES): Cc1ccc(C(=O)Nc2ccc(CN3CCN(C)CC3)c(C(F)(F)F)c2)cc1C#Cc1cnc2cccnn12
- cell viability (IL-6-GFP PC-9GR): 0.464 ± 0.3
- cell viability (IL-6-GFP PC-9): 0.378 ± 0.19

Structure (SMILES): Nc1cc(C(Cl)=C(Cl)Cl)c(S(N)(=O)=O)cc1S(N)(=O)=O [Clorsulon]
- cell viability (IL-6-GFP PC-9GR): 1.21 ± 0.16
- cell viability (IL-6-GFP PC-9): 1.08 ± 0.11

Structure (SMILES): CN1C2=CC(=O)/C(=N\NC(N)=O)C=C2CC1S(=O)(=O)[O-].[Na+] (stereo unspecified) [Carbazochrome sodium sulfonate (AC-17)]
- cell viability (IL-6-GFP PC-9GR): 1.16 ± 0.028
- cell viability (IL-6-GFP PC-9): 1.04 ± 0.16

Structure (SMILES): Cc1cc2ncc(C(=O)NCC(C)(C)NCC(=O)N3CCCC3C#N)cn2n1 (stereo unspecified) [Anagliptin]
- cell viability (IL-6-GFP PC-9GR): -0.0161 ± 0.12
- cell viability (IL-6-GFP PC-9): 1.23 ± 0.022

Structure (SMILES): CC/C(=C(\c1ccccc1)c1ccc(OCCN(C)C)cc1)c1ccccc1.O=C(O)CC(O)(CC(=O)O)C(=O)O [Tamoxifen]
- cell viability (IL-6-GFP PC-9GR): 1.2165 ± 0.0005
- cell viability (IL-6-GFP PC-9): 0.589 ± 0.053

Structure (SMILES): CCS(=O)(=O)O.COC(=O)c1ccc2c(c1)NC(=O)/C2=C(\Nc1ccc(N(C)C(=O)CN2CCN(C)CC2)cc1)c1ccccc1 [Nintedanib Ethanesulfonate Salt]
- cell viability (IL-6-GFP PC-9GR): 0.8 ± 0.075
- cell viability (IL-6-GFP PC-9): 0.782 ± 0.023

Structure (SMILES): CCN(CC)CCNC(=O)c1c(C)[nH]c(/C=C2\C(=O)Nc3ccc(F)cc32)c1C [Sunitinib]
- cell viability (IL-6-GFP PC-9GR): 0.573 ± 0.2
- cell viability (IL-6-GFP PC-9): 0.911 ± 0.27

Structure (SMILES): CN(C)CCC(c1ccc(Br)cc1)c1ccccn1.O=C(O)/C=C\C(=O)O (stereo unspecified) [Brompheniramine hydrogen maleate]
- cell viability (IL-6-GFP PC-9GR): 1.17 ± 0.23
- cell viability (IL-6-GFP PC-9): 1.09 ± 0.15

Structure (SMILES): CCc1ccc(Cc2ccc3c(c2)C2(OC3)OC(CO)C(O)C(O)C2O)cc1.O (stereo unspecified) [Tofogliflozin(CSG 452)]
- cell viability (IL-6-GFP PC-9GR): 0.92 ± 0.21
- cell viability (IL-6-GFP PC-9): 1.02 ± 0.25

Structure (SMILES): CS(=O)(=O)CCNCc1ccc(-c2ccc3ncnc(Nc4ccc(OCc5cccc(F)c5)c(Cl)c4)c3c2)o1.Cc1ccc(S(=O)(=O)O)cc1.Cc1ccc(S(=O)(=O)O)cc1
- cell viability (IL-6-GFP PC-9GR): 1.18 ± 0.056
- cell viability (IL-6-GFP PC-9): 0.708 ± 0.033

Structure (SMILES): CCC(C)n1ncn(-c2ccc(N3CCN(c4ccc(OCC5COC(Cn6cncn6)(c6ccc(Cl)cc6Cl)O5)cc4)CC3)cc2)c1=O (stereo unspecified) [Itraconazole]
- cell viability (IL-6-GFP PC-9GR): 0.797 ± 0.19
- cell viability (IL-6-GFP PC-9): 0.269 ± 0.17

Structure (SMILES): COC(=O)c1cc(OC)c2c(c1-c1c(CO)cc(OC)c3c1OCO3)OCO2 [Bicyclol]
- cell viability (IL-6-GFP PC-9GR): 1.16 ± 0.29
- cell viability (IL-6-GFP PC-9): 0.934 ± 0.097

Structure (SMILES): O=C(NCC1CN(c2ccc(N3CCOCC3=O)cc2)C(=O)O1)c1ccc(Cl)s1 (stereo unspecified) [Rivaroxaban]
- cell viability (IL-6-GFP PC-9GR): 0.949 ± 0.11
- cell viability (IL-6-GFP PC-9): 0.98 ± 0.11

Structure (SMILES): Cn1nnc2c(C(N)=O)ncn2c1=O [Temozolomide]
- cell viability (IL-6-GFP PC-9GR): 1.18 ± 0.04
- cell viability (IL-6-GFP PC-9): 0.6981 ± 0.0048

Structure (SMILES): Nc1nc(F)nc2c1ncn2C1OC(COP(=O)(O)O)C(O)C1O (stereo unspecified) [Fludarabine Phosphate]
- cell viability (IL-6-GFP PC-9GR): 0.174 ± 0.083
- cell viability (IL-6-GFP PC-9): 0.206 ± 0.052
